Marburg entry inh = qHTS for inhibitors of binding or entry into cells for Marburg Virus | AID 540276, 2011 | 300,000 tested, 1.8% active | Marburg virus pseudotyped entry inhibition, cell reporter | Potency, µM (doses to about 37.8 µM), for inactives: at the highest dose activity change, negative = inhibition, most hits filed as inhibitors; calls by dose curve; tested in HEK293 cells
Lassa entry inh = qHTS for Inhibitors of binding or entry into cells for Lassa Virus | Potency, µM (series often up to 37.9 µM), for inactives: top-dose activity change, negative = inhibition, usual class: inhibitors | 300,000 tested, 1.2% active | Lassa virus pseudotype entry inhibition, cell reporter; calls by dose curve; tested in HEK293 cells; also: nearly all actives have a fitted effect of over 50% in size
Sm TGR block = qHTS Assay for the Inhibitors of Schistosoma Mansoni Peroxiredoxins | purified TGR, DTNB reduction, TNB absorbance 405 nm | Potency, µM (doses to about 114 µM), for the others: top-dose activity change, negative = inhibition, actives largely listed as inhibitors | 360,000 tested, 3% active; also: nearly all actives have a fitted effect of over 60% in size
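TGR 20 nM + NADPH 100 uM (dispensed conc.), cpd preinc 15 min RT; start with NADPH (500 uM addition) then DTNB (15 mM addition). Kinetic TNB absorbance, 405 nm filter. Four-parameter Hill fit across titration.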
HCV inh = qHTS Assay for Inhibitors of Hepatitis C Virus (HCV). Huh7.5.1 HCVcc-Cre infection, luciferase reporter, 44 h. Potency, µM (series often up to 41.8 µM), for the others: at the top dose activity change, negative = inhibition, actives largely listed as inhibitors. 340,000 tested, 3.4% active. AID 651820, 2012
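Luciferase read-out (15 sec integration) after a 15 min room-temperature substrate step quantifies HCVcc-Cre infection. Cells, 1,000 per well, had compound added 4 h post-plating, then virus at ~0.5 moi, and were cultured 44 h.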
FMDV inh = High Throughput Screening for Foot and Mouth Disease Virus Antivirals; FMDV antiviral cell-based qHTS; Potency, µM (highest dose often 57.9 µM), without a hit: at the highest dose activity change, negative = inhibition, most hits filed as inhibitors; 410,000 tested, 1.2% active; AID 1159524, 2015; calls by dose curve; tested in HEK293T cells; also: read-out not given here; nearly all actives have a fitted effect of over 45% in size
RE007 growth inh = qHTS Assay for Inhibitors of the HIV-1 protein Vpr; Potency, µM (doses to about 92.2 µM), for the others: at the highest dose activity change, negative = less growth, hits mostly inhibitors; AID 651644, 2012; S. pombe RE007 Vpr strain, BacTiter-Glo ATP luminescence, 24 h; 360,000 tested, 0.21% active; active = well fitted falling curve with a large enough effect; inconclusive = small, poorly fitted or top-dose-only effect; inactive = no such curve, though single readings can be large or run the other way; also: nearly all actives have a fitted effect of over 50% in size
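Fission yeast strain RE007, carrying one chromosomally integrated HIV-1 vpr copy, was seeded at OD 0.01 in PMG+AL medium with 23 nL pinned compound. After 24 h at 30 °C and 99% humidity, viability was read by BacTiter-Glo luminescence.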
* marks the source's active call; other numbers are inactive results; ? = inconclusive; / = no result given; [ ] = another dose, or the depositor's remark. Most compounds without a hit are left out; they make up all but 7.2% or so of the library. Unless noted, calls follow the shape of the dose curve; as a rule, active = well fitted curve in the direction sought with a large enough effect; inconclusive = small, poorly fitted or top-dose-only effect, or another doubt; inactive = no such curve, though single readings can be large; an effect the other way counts as inactive or inconclusive. % is scaled to controls: 0 for no effect and ±100 for the full control effect; potency is read from the fitted curve at half-maximal effect.

SMILES | Marburg entry inh | Lassa entry inh | Sm TGR block | HCV inh | FMDV inh | RE007 growth inh
O=C(c1ccc(Cn2c(=O)[nH]c3ccccc3c2=O)cc1)N1CCN(c2ccc(Cl)cc2)CC1 | ? | -18.0% | 1.2% | 11.2µM* | -26.6% | 20.5%
Cc1cccn2c(=O)c3cc(C(=O)NCc4ccco4)c(=N)n(C4CCCC4)c3nc12 | ? | -6.7% | -16.7% | 6.31µM* | -14.4% | -11.3%
O=Cc1s/c(=N\S(=O)(=O)c2ccccc2)n(CCCCl)c1Cl | ? | ? | 0.631µM* | 4.47µM* | 7.94µM* | 4.3%
COc1ccc(NC(=O)Cn2c(C)cc3ccccc3c2=O)c(OC)c1 | ? | -5.8%[46.1 µM] | -0.5% | / | -9.6% | /
Cc1ccc(NC(=O)c2cc(S(=O)(=O)N(C)C3CCCCC3)ccc2F)cc1C | / | -7.0%[46.1 µM] | 16.5% | / | -9.9% | /
CCN(CC)CCn1c2c(c(SCC(=O)Nc3ccc(C(C)C)cc3)nc1=O)CCCC2 | -7.1% | 1.1% | 3.9% | 14.1µM* | -7.3% | 15.7%
CC(C)Cc1nnc(NC(=O)CC(=O)Nc2ccccc2C(=O)O)s1 | ? | ? | 8.3% | 5.0% | -15.8% | -4.1%
Cc1ccc(-c2nnc(Nc3ccc(O)cc3)c3ccccc23)cc1S(=O)(=O)N1CCN(C)CC1 | -12.4%[46.1 µM] | 1.7%[46.1 µM] | ? | / | -12.1% | /
COc1ccc(CNC(=S)N/N=C(/C)c2ccccc2)cc1 | ? | 14.1µM* | 14.1% | 0.6% | 20.8% | 33.0%
CC1CCC(NC(=O)c2ccc(CS(=O)(=O)c3ccc(Cl)cc3)o2)CC1 (stereo unspecified) | / | ? | -3.5% | / | 31.6µM* | /
Cc1cccn2c(=O)c(/C=C(\C#N)c3nc4ccccc4n3C)c(Oc3ccc(Cl)cc3)nc12 | ? | -15.0%[46.1 µM] | 0.0% | / | -12.6% | /
CC(=O)Nc1ccc(SC[C@H](c2ccccc2)N2CCN(CCc3ccccc3)CCC2=O)cc1 | / | / | 14.1µM* | / | / | /
Cc1ccc2c(CNCCc3ccccc3)c(C(=O)O)n(Cc3ccccc3C)c2c1 | / | 27.6%[46.1 µM] | -8.0% | / | -20.1% | /
O=C(NNc1c2ccccc2nc2ccccc12)c1cccc(O)c1 | ? | -9.0% | -1.4% | ? | 0.0% | -19.7%
COc1cccc(S(=O)(=O)NCc2ccc(C(=O)NCc3ccco3)cc2)c1 | 12.8% | 14.3% | 28.2µM* | 20.7% | 0.0% | 13.4%
COCCCN1C(=O)/C(=C\c2cccs2)C(C(=O)OC)=C1C | 13.6%[46.1 µM] | 4.8%[46.1 µM] | ? | 2.3% | 3.3% | -2.1%
COCCCNc1oc(COc2ccc(Cl)cc2Cl)nc1C#N | -9.7% | -1.4% | 20µM* | -9.2% | -17.9% | 11.1%
CC(C)CNC(=O)c1cc([N+](=O)[O-])ccc1N1CCOCC1 | 3.0% | 2.4% | 1.7% | 6.4% | -17.2% | /
CCOc1cccc(C2C(C(=O)c3ccc(C)o3)=C(O)C(=O)N2c2nnc(C)s2)c1 (stereo unspecified) | ? | 16.2% | / | -3.6% | 10.5% | -3.0%
COc1ccc(NC(=O)c2cc(-c3ccncc3)nc3ccccc23)c(OC)c1 | 5.62µM* | ? | / | ? | -18.9% | 9.5%
Cc1ccc(N(CC(=O)NCc2ccc3c(c2)OCO3)C(=O)CCC(=O)Nc2ccccn2)cc1 | -0.6%[46.1 µM] | ? | -5.0% | ? | 0.0% | -4.2%
O=C(O)COc1ccccc1/C=N/NC(=O)CSc1nnc(SCc2cccc3ccccc23)s1 | 3.0%[46.1 µM] | 3.3%[46.1 µM] | 4.4% | 6.2% | 18.5% | -9.9%
Cc1ccc(C(C)C)c(OCC(=O)Nc2sc3c(c2C#N)CC(C)(C)NC3(C)C)c1 | ? | -19.0% | -0.3% | ? | ? | 10.2%
COc1ccc(C(=O)N2CCC[C@@]3(CCN(c4ccccn4)C3)C2)cc1 | / | / | / | / | -5.8% | /
COc1ccccc1C1CN(CCNC(=O)c2cnsn2)Cc2ccccc2O1 (stereo unspecified) | / | / | / | / | 9.3% | /
SMILES | Marburg entry inh | Lassa entry inh | Sm TGR block | HCV inh | FMDV inh | RE007 growth inh
N=c1c(C(=O)NC2CCCCC2)cc2c(=O)n3ccccc3nc2n1Cc1ccccc1 | / | / | 2.4% | 11.2µM* | -11.1% | -9.8%
COc1ccc(OC[C@@H]2CC3[C@@H](CC[C@@H](C)[C@H]3c3ccc(Br)cc3)C(=O)O2)cc1 (stereo partly specified) | -5.2%[14.2 µM] | ? | / | / | / | /
C=C1C(=O)[C@]23C[C@H]1CCC2[C@]1(C)C(=O)CC[C@@](C)(C(=O)O)C1C[C@@H]3O (stereo partly specified) | / | / | / | / | 35.5µM* | -13.7%
O=S(=O)(c1ccccc1)n1nc(-c2ccco2)nc1NCc1ccccc1 | ? | 9.9%[46.1 µM] | -20.0% | / | 42.9% | /
CC1=C(C(=O)Nc2ccc(Cl)cc2)C(c2ccccc2)n2ncc(C(=O)Nc3ccccc3)c2N1 (stereo unspecified) | ? | ? | 2.9% | / | -13.7% | /
CCCCc1ccc(-c2ccc(Br)cc2O)nc1 | ? | 6.8% | -2.6% | -10.0% | 58.8% | 12.0%
COC(=O)N[C@@H](C=Cc1ccccc1)C(C(=O)OC)=C(C)NCc1ccccc1 | -22.2%[14.2 µM] | / | / | / | / | /
Cc1c(Cl)cccc1NC(CC(=O)c1ccccc1)C(=O)O (stereo unspecified) | -3.9% | ? | 1µM* | 11.1% | 25.8% | 1.4%
CN1C(C(=O)c2ccccc2)=C(N)c2ccccc2S1(=O)=O | -7.3%[46.1 µM] | -5.5%[46.1 µM] | 0.0% | 3.8% | 10.7% | 1.4%
Cc1cccn2c(=O)c3cc(C(=O)NCCN4CCOCC4)c(=N)n(CCN4CCOCC4)c3nc12 | ? | -0.9% | -7.5% | -11.3% | -8.2% | -6.7%
COc1cc2c(cc1NC(=O)CSc1nnc(Cc3cccs3)n1C)oc1ccccc12 | -29.6% | 4.1% | 2.4% | 10µM* | -7.4% | -6.2%
O=C(Cn1c(=O)ccc2cc(S(=O)(=O)N3CCCC3)ccc21)NCc1ccc(F)cc1 | / | -28.4%[46.1 µM] | 8.1% | / | ? | /
COc1cc(/C=N/N2CCCCC2)cc(OC)c1O | ? | 2.6%[46.1 µM] | 14.1µM* | 4.7% | 37.4% | -9.8%
O=C(Nc1ccc(F)c(Cl)c1)C1CCN(S(=O)(=O)c2ccc3c(c2)CCCN3C(=O)C2CCC2)CC1 | / | ? | 9.4% | / | ? | /
CC(Nc1nc(-c2cccnc2)nc2ccccc12)c1ccc(F)cc1 (stereo unspecified) | ? | -2.5%[46.1 µM] | 2.5% | 8.91µM* | -4.1% | -8.7%
O=S(=O)(CCN1CCOCC1)c1ccc(Oc2ccc(S(=O)(=O)CCN3CCOCC3)cc2)cc1 | ? | -0.7% | -16.5% | 3.55µM* | ? | -13.5%
COc1cc(OC)c(C(=O)/C=C/c2ccccc2)c(O)c1O | / | / | ? | -18.1% | 25.1µM* | 8.4%
Cc1[nH][nH]c(=O)c1C(c1ccc(-c2ccc(Cl)c(Cl)c2)o1)c1c(C)[nH][nH]c1=O | -1.3% | / | 39.8µM* | 3.2% | -19.4% | 14.5%
O=c1c(-c2ccc(F)cc2)[n+]([O-])c2ccccc2n1OCc1ccccn1 | 5.8%[46.1 µM] | 9.0% | / | -6.0% | -18.2% | -14.7%
CC1(C)[C@H]2CC[C@]1(C)[C@H](NC(=O)CCN1CCCCC1)C2 | -18.7% | / | / | / | / | /
O=C(CN1C(=O)COc2ccc(S(=O)(=O)N3CCOCC3)cc21)N1CCN(c2ccccc2F)CC1 | 2.9%[46.1 µM] | -6.2%[46.1 µM] | -0.7% | / | 3.0% | /

Source: PubChem BioAssay (National Center for Advancing Translational Sciences (NCATS))
